Drawing on ChEMBL document CHEMBL1961873, “Compounds: GSK PKIS; Assays: Nanosyn kinase panel” (2012), this text covers inhibition for four compounds.

The structures appear in SMILES notation.

In test [1] the target is Tyrosine-protein kinase SYK (Homo sapiens) (UniProt P43405). To be noted: at 1 µM.
The target in test [2] is T1, Tyrosine-protein kinase Tec (Homo sapiens) (UniProt P42680).
T1 sequence (whole entry): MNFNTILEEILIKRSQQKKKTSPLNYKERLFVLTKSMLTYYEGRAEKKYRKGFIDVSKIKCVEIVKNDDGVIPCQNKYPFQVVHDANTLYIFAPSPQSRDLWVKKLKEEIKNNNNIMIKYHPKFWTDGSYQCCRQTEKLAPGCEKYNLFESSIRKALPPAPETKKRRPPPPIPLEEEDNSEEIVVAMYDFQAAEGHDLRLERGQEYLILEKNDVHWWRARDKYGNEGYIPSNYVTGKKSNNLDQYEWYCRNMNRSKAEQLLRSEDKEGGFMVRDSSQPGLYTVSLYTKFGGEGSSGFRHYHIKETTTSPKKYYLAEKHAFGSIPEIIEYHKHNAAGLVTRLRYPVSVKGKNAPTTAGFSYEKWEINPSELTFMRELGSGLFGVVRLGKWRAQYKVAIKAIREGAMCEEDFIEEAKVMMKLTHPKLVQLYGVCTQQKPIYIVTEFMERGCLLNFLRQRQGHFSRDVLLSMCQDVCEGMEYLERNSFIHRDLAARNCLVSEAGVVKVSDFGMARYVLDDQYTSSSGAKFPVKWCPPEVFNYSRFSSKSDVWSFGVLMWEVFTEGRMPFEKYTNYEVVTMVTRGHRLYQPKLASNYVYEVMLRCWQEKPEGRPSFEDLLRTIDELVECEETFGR
To be noted: at 0.1 µM.

Test [3] addresses T1, Tyrosine-protein kinase Tec (Homo sapiens). To be noted: at 1 µM.
In test [4] the target is Angiopoietin-1 receptor (Homo sapiens) (UniProt Q02763). As to conditions: at 0.1 µM.
The target is the same in test [5]. To be noted: at 1 µM.
For test [6], the target named is T2, Non-receptor tyrosine-protein kinase TNK1 (Homo sapiens) (UniProt Q13470).
T2 sequence (whole entry): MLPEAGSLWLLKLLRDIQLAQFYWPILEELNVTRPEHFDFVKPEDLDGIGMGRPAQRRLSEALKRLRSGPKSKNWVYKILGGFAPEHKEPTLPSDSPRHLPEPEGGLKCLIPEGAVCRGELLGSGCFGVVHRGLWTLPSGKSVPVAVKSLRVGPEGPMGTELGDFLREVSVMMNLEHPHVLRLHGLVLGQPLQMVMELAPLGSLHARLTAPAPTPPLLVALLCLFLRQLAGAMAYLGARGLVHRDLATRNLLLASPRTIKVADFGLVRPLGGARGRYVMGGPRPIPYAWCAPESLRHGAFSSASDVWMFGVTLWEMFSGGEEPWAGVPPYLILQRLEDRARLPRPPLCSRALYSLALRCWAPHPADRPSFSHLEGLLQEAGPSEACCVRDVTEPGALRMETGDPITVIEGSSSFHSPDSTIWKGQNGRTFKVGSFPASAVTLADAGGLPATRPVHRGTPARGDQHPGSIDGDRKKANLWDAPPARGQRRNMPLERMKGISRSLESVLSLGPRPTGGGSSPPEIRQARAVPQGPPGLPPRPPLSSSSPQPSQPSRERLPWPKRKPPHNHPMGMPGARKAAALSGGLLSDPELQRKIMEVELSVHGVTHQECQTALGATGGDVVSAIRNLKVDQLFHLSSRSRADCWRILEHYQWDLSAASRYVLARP
To be noted: at 0.1 µM.

Test [7] addresses T2, Non-receptor tyrosine-protein kinase TNK1 (Homo sapiens). To be noted: at 1 µM.
Test [8] has as its target Activated CDC42 kinase 1 (Homo sapiens) (UniProt Q07912). To be noted: at 0.1 µM.
For test [9] the target is unchanged. As to conditions: at 1 µM.
For test [10], the target named is High affinity nerve growth factor receptor (Homo sapiens) (UniProt P04629). As to conditions: at 0.1 µM.
Test [11] has the same target. As to conditions: at 1 µM.
Test [12] has as its target BDNF/NT-3 growth factors receptor (Homo sapiens) (UniProt Q16620). To be noted: at 0.1 µM.
Test [13] has the same target. To be noted: at 1 µM.
The target of test [14] is NT-3 growth factor receptor (Homo sapiens) (UniProt Q16288). To be noted: at 0.1 µM.
Test [15] has the same target. To be noted: at 1 µM.
Test [16] has as its target T3, Tyrosine-protein kinase TXK (Homo sapiens) (UniProt P42681).
T3 sequence (whole entry): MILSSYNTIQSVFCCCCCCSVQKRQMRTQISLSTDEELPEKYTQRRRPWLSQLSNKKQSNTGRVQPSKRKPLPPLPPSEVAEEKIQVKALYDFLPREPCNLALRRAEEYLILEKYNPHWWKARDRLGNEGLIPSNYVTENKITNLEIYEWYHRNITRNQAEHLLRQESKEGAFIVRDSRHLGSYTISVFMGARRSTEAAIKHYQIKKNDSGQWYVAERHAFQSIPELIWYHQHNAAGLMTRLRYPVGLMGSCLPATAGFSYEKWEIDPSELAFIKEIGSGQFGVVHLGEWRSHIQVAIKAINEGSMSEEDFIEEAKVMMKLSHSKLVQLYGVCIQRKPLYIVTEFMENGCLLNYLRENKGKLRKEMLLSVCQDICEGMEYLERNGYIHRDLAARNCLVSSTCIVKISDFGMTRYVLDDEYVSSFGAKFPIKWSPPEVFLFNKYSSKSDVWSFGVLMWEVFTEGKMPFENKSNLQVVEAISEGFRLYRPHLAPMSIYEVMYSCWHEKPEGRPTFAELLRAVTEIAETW
To be noted: at 0.1 µM.

For test [17], the target named is T3, Tyrosine-protein kinase TXK (Homo sapiens). As to conditions: at 1 µM.
Test [18] addresses Non-receptor tyrosine-protein kinase TYK2 (Homo sapiens) (UniProt P29597). As to conditions: at 0.1 µM.
In test [19] the target is T4, Dual specificity protein kinase TTK (Homo sapiens) (UniProt P33981).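 Also: reported figures are mean TTK inhibition at 1 µM.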
T4 sequence (whole entry): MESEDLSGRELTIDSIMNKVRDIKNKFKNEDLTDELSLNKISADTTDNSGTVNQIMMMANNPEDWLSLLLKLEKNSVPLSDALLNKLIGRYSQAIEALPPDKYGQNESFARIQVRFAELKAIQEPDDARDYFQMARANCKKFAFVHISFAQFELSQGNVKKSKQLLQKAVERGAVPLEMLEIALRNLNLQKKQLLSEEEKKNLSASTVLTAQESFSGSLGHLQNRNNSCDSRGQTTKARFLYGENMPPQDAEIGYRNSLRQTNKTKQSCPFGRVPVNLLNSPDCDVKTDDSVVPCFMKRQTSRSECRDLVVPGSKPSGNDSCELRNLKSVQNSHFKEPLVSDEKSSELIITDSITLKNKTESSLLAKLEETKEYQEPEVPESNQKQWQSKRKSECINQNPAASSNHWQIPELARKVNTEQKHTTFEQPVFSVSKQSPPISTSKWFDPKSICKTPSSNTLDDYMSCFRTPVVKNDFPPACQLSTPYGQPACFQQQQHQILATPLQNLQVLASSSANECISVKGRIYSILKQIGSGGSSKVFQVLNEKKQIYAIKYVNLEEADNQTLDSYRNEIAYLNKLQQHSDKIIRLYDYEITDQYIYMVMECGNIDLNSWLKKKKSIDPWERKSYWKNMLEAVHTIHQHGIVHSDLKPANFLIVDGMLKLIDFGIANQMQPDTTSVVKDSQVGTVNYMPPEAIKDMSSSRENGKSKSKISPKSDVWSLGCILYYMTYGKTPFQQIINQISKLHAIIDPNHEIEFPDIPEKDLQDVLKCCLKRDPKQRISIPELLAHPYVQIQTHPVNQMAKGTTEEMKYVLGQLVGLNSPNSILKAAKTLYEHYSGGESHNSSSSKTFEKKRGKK
As to conditions: at 1 µM.

The target in test [20] is T5, Aurora kinase A (Homo sapiens) (UniProt O14965).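 Also: each reported value is a mean percent inhibition of Aurora-A.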
T5 sequence (whole entry): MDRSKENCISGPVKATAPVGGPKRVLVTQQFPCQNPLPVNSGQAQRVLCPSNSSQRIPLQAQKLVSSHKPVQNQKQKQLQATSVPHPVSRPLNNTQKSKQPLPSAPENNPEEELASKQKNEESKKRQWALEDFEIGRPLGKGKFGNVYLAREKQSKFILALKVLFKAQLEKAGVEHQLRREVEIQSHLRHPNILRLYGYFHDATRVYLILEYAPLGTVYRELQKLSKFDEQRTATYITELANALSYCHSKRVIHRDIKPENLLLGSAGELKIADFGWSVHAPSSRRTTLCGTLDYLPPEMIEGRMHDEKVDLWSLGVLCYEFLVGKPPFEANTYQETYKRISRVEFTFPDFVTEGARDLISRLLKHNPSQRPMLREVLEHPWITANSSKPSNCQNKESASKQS
As to conditions: at 0.1 µM.

Chain of NT-3 growth factor receptor (Homo sapiens) (Q16288 32-839 limits assumed): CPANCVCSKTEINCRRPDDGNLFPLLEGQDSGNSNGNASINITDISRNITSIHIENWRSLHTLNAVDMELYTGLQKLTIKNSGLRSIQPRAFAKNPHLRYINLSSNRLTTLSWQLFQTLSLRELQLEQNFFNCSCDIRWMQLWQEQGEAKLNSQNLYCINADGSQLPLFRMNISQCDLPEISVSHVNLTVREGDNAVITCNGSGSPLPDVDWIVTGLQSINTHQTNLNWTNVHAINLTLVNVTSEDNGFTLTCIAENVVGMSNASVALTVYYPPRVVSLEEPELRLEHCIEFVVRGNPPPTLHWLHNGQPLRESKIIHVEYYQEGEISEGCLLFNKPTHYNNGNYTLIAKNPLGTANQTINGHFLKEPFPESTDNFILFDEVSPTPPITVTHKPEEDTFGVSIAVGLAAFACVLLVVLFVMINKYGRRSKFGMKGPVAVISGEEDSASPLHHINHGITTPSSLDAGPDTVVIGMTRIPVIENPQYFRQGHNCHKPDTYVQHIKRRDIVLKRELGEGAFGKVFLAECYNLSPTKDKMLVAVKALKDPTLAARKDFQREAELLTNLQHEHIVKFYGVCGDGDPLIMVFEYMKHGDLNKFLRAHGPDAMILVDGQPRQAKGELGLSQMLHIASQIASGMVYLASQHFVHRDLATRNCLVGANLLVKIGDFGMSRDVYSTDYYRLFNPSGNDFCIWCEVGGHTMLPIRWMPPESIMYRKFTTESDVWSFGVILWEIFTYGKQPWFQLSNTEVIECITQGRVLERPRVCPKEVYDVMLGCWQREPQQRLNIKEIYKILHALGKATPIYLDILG
Chain of Non-receptor tyrosine-protein kinase TYK2 (Homo sapiens) (P29597 whole entry): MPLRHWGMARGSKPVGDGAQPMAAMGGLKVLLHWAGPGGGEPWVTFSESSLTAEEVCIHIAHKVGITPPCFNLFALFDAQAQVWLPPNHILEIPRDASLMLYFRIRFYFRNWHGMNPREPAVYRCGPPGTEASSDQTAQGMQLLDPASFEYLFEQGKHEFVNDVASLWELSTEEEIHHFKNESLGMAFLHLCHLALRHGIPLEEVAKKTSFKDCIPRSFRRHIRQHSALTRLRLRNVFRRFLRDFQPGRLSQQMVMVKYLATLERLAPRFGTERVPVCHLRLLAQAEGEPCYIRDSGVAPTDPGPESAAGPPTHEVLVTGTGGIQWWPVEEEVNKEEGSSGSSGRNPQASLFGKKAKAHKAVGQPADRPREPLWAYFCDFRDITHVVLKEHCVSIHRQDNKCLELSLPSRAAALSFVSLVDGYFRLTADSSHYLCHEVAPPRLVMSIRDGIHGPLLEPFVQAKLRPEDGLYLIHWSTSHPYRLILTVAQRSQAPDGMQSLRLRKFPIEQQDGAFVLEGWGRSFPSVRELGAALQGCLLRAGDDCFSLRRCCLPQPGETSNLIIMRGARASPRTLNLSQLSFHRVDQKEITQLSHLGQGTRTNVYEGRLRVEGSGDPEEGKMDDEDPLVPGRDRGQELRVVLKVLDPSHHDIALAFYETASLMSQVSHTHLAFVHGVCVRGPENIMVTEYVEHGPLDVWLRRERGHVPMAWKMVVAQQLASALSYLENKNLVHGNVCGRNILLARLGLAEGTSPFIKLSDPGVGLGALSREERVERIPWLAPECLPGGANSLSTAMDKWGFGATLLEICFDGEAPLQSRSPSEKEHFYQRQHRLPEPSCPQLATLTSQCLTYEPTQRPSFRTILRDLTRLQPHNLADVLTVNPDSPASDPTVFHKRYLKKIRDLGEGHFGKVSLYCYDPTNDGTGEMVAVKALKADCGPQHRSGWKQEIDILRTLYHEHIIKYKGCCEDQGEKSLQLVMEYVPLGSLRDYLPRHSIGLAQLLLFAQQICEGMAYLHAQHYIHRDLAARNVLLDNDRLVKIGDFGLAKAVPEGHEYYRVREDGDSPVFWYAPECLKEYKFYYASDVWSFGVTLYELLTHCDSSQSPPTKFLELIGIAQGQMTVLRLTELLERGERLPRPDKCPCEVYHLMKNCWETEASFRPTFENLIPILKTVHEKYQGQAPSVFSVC
Chain of BDNF/NT-3 growth factors receptor (Homo sapiens) (Q16620 32-822 limits assumed): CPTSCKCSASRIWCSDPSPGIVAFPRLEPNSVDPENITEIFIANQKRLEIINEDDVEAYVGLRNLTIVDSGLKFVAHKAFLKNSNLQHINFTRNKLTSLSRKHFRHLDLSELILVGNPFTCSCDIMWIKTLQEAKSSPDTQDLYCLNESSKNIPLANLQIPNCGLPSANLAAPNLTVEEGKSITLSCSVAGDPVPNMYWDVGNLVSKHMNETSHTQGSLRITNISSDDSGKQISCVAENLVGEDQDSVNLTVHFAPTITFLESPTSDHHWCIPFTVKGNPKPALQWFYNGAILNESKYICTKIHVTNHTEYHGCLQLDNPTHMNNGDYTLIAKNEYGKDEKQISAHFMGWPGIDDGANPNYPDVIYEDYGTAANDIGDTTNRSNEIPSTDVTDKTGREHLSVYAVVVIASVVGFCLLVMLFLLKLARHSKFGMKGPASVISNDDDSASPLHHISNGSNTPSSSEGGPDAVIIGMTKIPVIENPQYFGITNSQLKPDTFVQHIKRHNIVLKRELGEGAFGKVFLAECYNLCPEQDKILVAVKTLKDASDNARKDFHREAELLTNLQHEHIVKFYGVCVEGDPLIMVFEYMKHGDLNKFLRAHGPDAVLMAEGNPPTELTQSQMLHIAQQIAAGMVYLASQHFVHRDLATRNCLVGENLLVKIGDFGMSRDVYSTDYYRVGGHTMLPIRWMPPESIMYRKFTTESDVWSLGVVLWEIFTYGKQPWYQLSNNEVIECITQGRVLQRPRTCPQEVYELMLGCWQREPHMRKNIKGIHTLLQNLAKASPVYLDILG
Chain of Activated CDC42 kinase 1 (Homo sapiens) (Q07912 whole entry, looked up): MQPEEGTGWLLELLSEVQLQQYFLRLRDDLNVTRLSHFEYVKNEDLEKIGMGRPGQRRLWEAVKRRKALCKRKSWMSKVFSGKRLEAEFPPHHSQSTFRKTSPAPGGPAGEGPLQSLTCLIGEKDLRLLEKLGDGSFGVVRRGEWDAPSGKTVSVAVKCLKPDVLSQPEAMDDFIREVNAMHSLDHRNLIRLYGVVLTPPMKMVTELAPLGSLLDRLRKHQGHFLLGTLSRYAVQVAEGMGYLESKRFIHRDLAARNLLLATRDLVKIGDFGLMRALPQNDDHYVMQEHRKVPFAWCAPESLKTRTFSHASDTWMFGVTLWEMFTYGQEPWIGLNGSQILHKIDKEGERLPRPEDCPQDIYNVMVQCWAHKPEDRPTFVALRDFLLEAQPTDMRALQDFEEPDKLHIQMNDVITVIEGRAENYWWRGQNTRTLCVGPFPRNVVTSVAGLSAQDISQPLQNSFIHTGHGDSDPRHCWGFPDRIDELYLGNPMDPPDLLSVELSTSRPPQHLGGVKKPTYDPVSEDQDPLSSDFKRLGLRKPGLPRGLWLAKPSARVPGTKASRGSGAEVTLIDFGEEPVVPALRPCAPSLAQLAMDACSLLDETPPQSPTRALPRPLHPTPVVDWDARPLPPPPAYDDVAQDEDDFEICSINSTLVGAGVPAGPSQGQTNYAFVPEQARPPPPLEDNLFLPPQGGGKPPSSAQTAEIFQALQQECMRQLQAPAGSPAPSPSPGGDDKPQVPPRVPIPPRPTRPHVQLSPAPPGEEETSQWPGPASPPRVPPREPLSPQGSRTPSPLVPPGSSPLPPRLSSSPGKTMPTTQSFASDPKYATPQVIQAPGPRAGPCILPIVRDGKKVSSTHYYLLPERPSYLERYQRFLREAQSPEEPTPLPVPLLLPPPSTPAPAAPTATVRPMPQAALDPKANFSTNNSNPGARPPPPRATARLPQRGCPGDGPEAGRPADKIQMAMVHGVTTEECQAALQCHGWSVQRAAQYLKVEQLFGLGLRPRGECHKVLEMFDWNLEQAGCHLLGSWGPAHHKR
Chain of High affinity nerve growth factor receptor (Homo sapiens) (P04629 33-796 limits assumed): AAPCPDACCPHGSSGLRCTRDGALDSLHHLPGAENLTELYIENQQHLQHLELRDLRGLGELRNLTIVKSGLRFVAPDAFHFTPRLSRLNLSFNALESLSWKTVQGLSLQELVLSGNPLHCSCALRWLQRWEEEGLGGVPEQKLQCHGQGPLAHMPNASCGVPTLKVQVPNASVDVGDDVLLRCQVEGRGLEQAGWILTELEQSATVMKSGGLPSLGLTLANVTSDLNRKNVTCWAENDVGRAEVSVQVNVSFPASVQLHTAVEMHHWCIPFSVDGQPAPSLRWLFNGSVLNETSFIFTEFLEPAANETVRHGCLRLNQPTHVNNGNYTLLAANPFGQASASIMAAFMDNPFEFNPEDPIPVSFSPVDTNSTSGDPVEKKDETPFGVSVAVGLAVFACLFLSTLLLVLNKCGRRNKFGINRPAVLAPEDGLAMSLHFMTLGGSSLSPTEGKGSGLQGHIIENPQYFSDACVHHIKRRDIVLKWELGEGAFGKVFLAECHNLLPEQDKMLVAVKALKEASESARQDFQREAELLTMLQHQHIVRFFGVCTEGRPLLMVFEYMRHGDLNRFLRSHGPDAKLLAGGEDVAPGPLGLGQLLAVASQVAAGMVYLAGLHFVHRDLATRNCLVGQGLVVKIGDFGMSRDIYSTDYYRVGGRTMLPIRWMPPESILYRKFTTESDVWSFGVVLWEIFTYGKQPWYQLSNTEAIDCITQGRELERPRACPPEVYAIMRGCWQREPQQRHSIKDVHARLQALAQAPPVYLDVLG

The term inhibition denotes the drop in the measured response relative to a control, in per cent. As to `COc1cccc(COc2cc(-n3cnc4ccccc43)sc2C(N)=O)c1`, the inhibition in test [1] is -4.12%; in [2] it was -0.82%; in test [3], 0.59%; in test [4], -1.48%; in test [5] it was 3.47%; in test [6], 0.87%. Also, the inhibition is 12.1% in [7]; -0.46% in test [8]; 0.57% in test [9]; -2.49% in test [10]; -7.54% in [11]; -0.03% in test [12]. Also, the inhibition is -0.8% in test [13]; -2.79% in test [14]; -1.55% in test [15]; -1.73% in test [16]; 2.43% in test [17]; -1.93% in test [18]. Moreover, the figures for the inhibition in test [19] and in [20] were 4.76% and 2.16%, respectively.
As for `Fc1ccc(-c2ncn(C3CCNCC3)c2-c2ccnc(Oc3ccccc3)n2)cc1`, the inhibition in [1] is 0.47%; in test [2], -3.67%; in [3], -1.69%; in test [4], -0.49%; in test [5], 1.7%; in test [6], 0.27%. In addition, the inhibition in test [7] was 1.01%; in [8], -0.4%; in test [9], 0.06%; in test [10], 1.92%; in [11], 1.69%; in test [12], 1.68%. Further, the inhibition in [13] is 2.74%; in test [14] it was 1.74%; in test [15], 1.25%; in [16], -5.33%; in test [17], -2.78%; in [18], -1.8%. Moreover, the figures for the inhibition in test [19] and in [20] were 6.14% and -3.42%, respectively.
Take `NS(=O)(=O)c1ccc(N/C=C2\C(=O)Nc3ccc4ncsc4c32)cc1`: the inhibition was -8.48% in test [1]; 1.96% in test [2]; 10.6% in [3]; 0.38% in test [4]; 10.4% in test [5]; 6.89% in [6]. The inhibition was 37.8% in test [7]; 0.75% in [8]; 1.83% in test [9]; 9.04% in test [10]; 51.3% in test [11]; 19.1% in test [12]. In addition, the inhibition in [13] is 65.9%; in [14] it was 21.6%; in [15], 66.9%; in [16] it was -0.44%; in [17], 10.8%; in [18], 1.37%. Moreover, the inhibition in test [19] came out at 62.4%; in test [20], 30%.
Turning to `CCn1c(-c2nonc2N)nc2c(C#CC(C)(C)O)ncc(OC[C@@H]3CCCN3)c21`, the inhibition is -4.11% in [1]; 0.03% in test [2]; 1.67% in test [3]; -0.35% in test [4]; 4.39% in test [5]; 2.04% in test [6]. Moreover, the inhibition in test [7] is 1.67%; in test [8], -0.73%; in test [9], -0.46%; in [10], -2.99%; in test [11] it was -3.52%; in test [12], -0.66%. The inhibition is 0.79% in test [13]; 1.15% in [14]; -0.37% in test [15]; -0.98% in test [16]; 1.67% in test [17]; -0.97% in test [18]. Moreover, the inhibition came out at 4.1% in test [19] and 3.07% in test [20].
